Common to all, as to experiment: PBM binding z-score (relative to random genomic background probes); higher = stronger binding; sequences stand for … in GC…GCGATTGACAGCGTAGAATGAAGG
Test [1] concerns FXR:RXRa (NR concentration 270 nM, RXRa partner concentration 90 nM). Put shortly: (§1)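 Ligand-free nuclear receptor dimers were bound for 1 h to custom Agilent 4×180K protein-binding microarrays. Detection used antibodies against each partner (one per run). Binding z-scores rest on regression-normalized fluorescence, with random background probes as the reference.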
Test [2] relates to LXRa:RXRa (NR concentration 270 nM, RXRa partner concentration 90 nM). The essentials:
as §1

Test [3] concerns LXRa homodimer (NR concentration 270 nM). Put shortly: as §1
Test [4] relates to LXRb:RXRa (NR concentration 270 nM, RXRa partner concentration 90 nM). Put shortly:
as §1

Test [5] deals with LXRb homodimer (NR concentration 270 nM). The essentials:
as §1

The test system of test [6] is PPARa:RXRa (NR concentration 270 nM, RXRa partner concentration 90 nM). Put shortly: as §1
The test system of test [7] is PPARg:RXRa (NR concentration 180 nM, RXRa partner concentration 90 nM). Put shortly: as §1
In test [8] the test system is PPARg:RXRa 270nM:90nM, anti-RXR (NR concentration 270 nM, RXRa partner concentration 90 nM). The essentials:
as §1

Test [9] concerns PPARg:RXRa 30nM:10nM, anti-RXR (NR concentration 30 nM, RXRa partner concentration 10 nM). Put shortly: as §1
Test [10] has as its system PPARg:RXRa 90nM:30nM, anti-RXR (NR concentration 90 nM, RXRa partner concentration 30 nM). Put shortly:
as §1

Test [11] deals with PPARg:RXRa DBDmut IVT, anti-RXR (DBD mutation: RXRa K156A/R161A, NR concentration 270 nM, RXRa partner concentration 90 nM). The essentials: as §1
Test [12] has as its system PPARg:RXRa IVT, anti-PPARg (NR concentration 270 nM, RXRa partner concentration 90 nM). Put shortly:
as §1

For test [13], the system named is PPARg DBDmut:RXRa IVT, anti-PPARg (DBD mutation: PPARg1 K132A/R137A, NR concentration 270 nM, RXRa partner concentration 90 nM). The essentials: as §1
Test [14] concerns PPARg DBDmut IVT, anti-PPARg (DBD mutation: PPARg1 K132A/R137A, NR concentration 270 nM). The essentials: as §1
The test system of test [15] is PPARg homodimer (NR concentration 180 nM). Put shortly:
as §1

The subject of test [16] is PXR:RXRa (NR concentration 270 nM, RXRa partner concentration 90 nM). The essentials: as §1
Test [17] deals with PXR homodimer (NR concentration 270 nM). Put shortly:
as §1

The test system of test [18] is RARa:RXR (NR concentration 270 nM, RXRa partner concentration 90 nM). The essentials:
as §1

The test system of test [19] is RARa homodimer (NR concentration 270 nM). Put shortly:
as §1

The test system of test [20] is RARb:RXRa (NR concentration 270 nM, RXRa partner concentration 90 nM). Put shortly:
as §1

Regarding CAAACTAGGTCAAGAGGCCAAAGTCCGCTTCCCG, the PBM binding z-score in test [1] was 3.54; in test [2], 2.84; in test [3], 0.509; in test [4], 1.81; in [5], -0.0945; in test [6], 4.7. In addition, the PBM binding z-score is 7.87 in test [7]; 6.59 in test [8]; 4.48 in test [9]; 6.47 in test [10]; 8.03 in test [11]; 8.06 in [12]. For the same sequence, the PBM binding z-score in [13] stood at 1.13; in test [14], 0.602; in test [15], 1.8; in test [16], 1.56; in [17], 0.34; in [18] it was 2.68. Further, the PBM binding z-score is 0.79 in test [19] and 3.93 in [20].
Regarding CCTACGGGGCCAAAAAGGTCATTGATGCCGATAA, the PBM binding z-score stood at 3.94 in test [1]; 4.35 in [2]; 2.76 in test [3]; 4.36 in test [4]; 0.0213 in test [5]; 4.67 in test [6]. In addition, the PBM binding z-score is 1.63 in test [7]; 2.97 in test [8]; 0.7 in test [9]; 1.77 in test [10]; 0.493 in test [11]; 1.52 in test [12]. In addition, the PBM binding z-score in test [13] was -1.13; in test [14], -0.859; in test [15], 2.87; in [16], 5.34; in [17] it was 9.18; in test [18], 5.07. For the same sequence, the figures for the PBM binding z-score in [19] and in [20] were 0.847 and 4.26, respectively.
As for GTACCAAGGTGAATAGGTTGTTGATGAGTAGGCG, the PBM binding z-score in [1] was 0.414; in test [2], 0.445; in test [3], 0.0313; in [4], 0.384; in test [5], -0.172; in test [6] it was 1.27. The PBM binding z-score in test [7] is 0.802; in test [8], 0.714; in test [9] it was -0.0689; in [10] it was 0.204; in test [11] it was 1.75; in test [12], 2.2. Moreover, the PBM binding z-score in test [13] stood at 0.246; in test [14], 0.502; in [15] it was 0.999; in test [16] it was 0.105; in test [17], 0.241; in test [18], 0.634. The PBM binding z-score in test [19] came to 1.32; in test [20] it was 1.36.
In the case of AATACAGGGCCACTAGGCCAGAGTAGGTACGAAT, the PBM binding z-score is -0.165 in test [1]; -0.349 in test [2]; -0.323 in test [3]; -0.572 in [4]; -0.877 in [5]; 0.171 in [6]. Further, the PBM binding z-score in test [7] was 1.13; in test [8], 0.532; in test [9], 0.0485; in test [10], 0.00605; in test [11], 1.33; in test [12], 2.42. For the same sequence, the PBM binding z-score is 0.705 in [13]; 0.0878 in [14]; 0.246 in test [15]; -0.239 in test [16]; -0.266 in test [17]; -0.268 in [18]. The PBM binding z-score in test [19] was 0.415; in test [20], 0.772.
CCTGGTAGGTCATGGTCAGCTAATCTACAGTATG: the PBM binding z-score in [1] came to 3.94; in test [2] it was 3.15; in test [3], 0.527; in test [4] it was 2.3; in test [5], 0.0201; in test [6] it was 4.05. Moreover, the PBM binding z-score in test [7] came to 4.22; in test [8] it was 4.12; in test [9], 1.32; in [10] it was 3.01; in [11], 4.25; in test [12], 5.18. The PBM binding z-score is 0.295 in [13]; 0.552 in test [14]; 1.94 in test [15]; 2.02 in test [16]; -0.0799 in test [17]; 2.83 in [18]. The PBM binding z-score in [19] turned out to be 0.611; in test [20] it was 3.81.
Take ATCTCTAGGTAAAGTTCAATGAAAGATCGATAGA: the PBM binding z-score in test [1] is 2.28; in [2], 3.13; in [3], 2.86; in [4], 2.25; in test [5], 1.31; in [6], 3.32. The PBM binding z-score worked out at 4.11 in test [7]; 5.15 in test [8]; 3.34 in [9]; 4.82 in [10]; 2.42 in test [11]; 3.05 in test [12]. Besides, the PBM binding z-score in test [13] was 1.44; in test [14], 1.47; in test [15], 1.79; in test [16], 3.02; in test [17], 2.63; in test [18], 1.92. Moreover, the PBM binding z-score worked out at 2.05 in test [19] and 3.19 in [20].

Values taken from the supplement of paper PMC6555819.
